Assay results reported in PubChem BioAssay (NCI).
Compounds without any hit were thinned out: in the full panel of roughly 83,000, 20% have a hit.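 In brief: 96-well plates, 48 h treatment, single concentration, percent growth endpoint.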 A number with no mark means an inactive call. Calls of active or inactive are those of the source. How the source made its calls: active means growth percent below 10; inactive means the rest.

system: HL-60(TB) leukemia; test: NCI-60 one-dose screen, 48 h (100 = growth as untreated, 0 = no growth, -100 = all killed); details: 10 µM unless noted

SMILES | growth
O=C(O)c1cccc(N/C=C/C(=O)c2cc3cc(Br)ccc3oc2=O)c1 | 99.8%
Cc1nc(-c2ccccc2)sc1CC#N | 93.9%
NC(=O)NCC1CCCCC1 | 91.3%
CN(Cc1cnc2nc(N)nc(N)c2n1)c1ccc(C(=O)N[C@@H](CCc2nn[nH]n2)c2nn[nH]n2)cc1 | 31.9%
O=C(NNC(=O)c1ccc(NC(=O)c2ccccn2)cc1)Nc1ccc2ccccc2c1 | 105%
CCCCCN1C=C/C(=C\C(=O)N(C)c2cccc3ccccc23)c2ccccc21 | 97.1%
CC(C)c1ccc(-n2c(=S)[nH]c3sc4cc(O)ccc4c3c2=O)cc1 | 99.4%
O=S(=O)(Cc1ccc(Cl)cc1Cl)c1ccc(Cl)cc1 | 10.5%
COC(=O)[C@]12CC[C@@H](C)[C@H](C)[C@@H]1C1=CC[C@@H]3[C@@]4(C)C(C=O)=C[C@@](C)(CO)C4=CC[C@@]3(C)[C@]1(C)CC2 | 16.1%
COc1ccc(/C=C(/C2=NCCN2)n2ccc3ccccc32)cc1 | 92%
Oc1ccc(Cc2ccccc2)c2cccnc12 | -15.8% (active)
COC(=O)CSc1ccc(Cl)cc1 | 83.8%
Cc1cc(-c2nnc(/C=C/c3ccc4c(c3)OCO4)o2)n[nH]1 | 10.6%
O=C(Nc1ccc2ncnc(Nc3ccc(Oc4cccc(F)c4)c(Cl)c3)c2c1)c1ccc(CN2CCOCC2)cc1 | -11.3% (active)
C#CCOC(=O)[C@]1(C)CCC[C@]2(C)[C@H]3C[C@H]4C(C(C)C)=C[C@]3(CC[C@H]21)[C@@H]1C(=O)CCC(=O)[C@@H]14 | 64.7%
C#CCNCCN1C(=O)c2ccc3c4c(ccc(c24)C1=O)C(=O)N(CCNCC#C)C3=O | -18.4% (active)
c1ccc(Cn2cc3c(c2-c2ccccc2)CCc2cnoc2-3)cc1 | 35.6%
CC12CCC3C(CCC4CC(=O)/C(=C\O)CC43C)C1CCC(=O)O2 (stereo not given) | 111%
Nc1nc(N)c(-c2ccc(Cl)cc2)c(/C=C/c2ccc([N+](=O)[O-])cc2)n1 | 47.8%
CCCOc1ccc(-c2nc(-c3ccc(N)cc3)cs2)cc1 | 56.7%

SMILES | growth
O/N=C1\c2ccccc2-c2ccc(Br)cc21 | 109%
N#Cc1ccc2nc[nH]c2c1 | 101%
CCSc1cnnc2ccccc12 | 91.5%
CCCCCCCCCCCCCCCCCCOCC(COP(=O)([O-])OCC[N+](C)(C)C)OC (stereo not given) | 46.4%
C[C@]12CC[C@@H]3c4cc(O)c(O)cc4CC[C@H]3[C@@H]1CC[C@@H]2O | 4.62% (active)
NC(=O)c1ccc(C2C3=C(CCCC3=O)OC3=C2C(=O)c2ccccc2C3=O)cc1 (stereo not given) | -30.4% (active)
N/C(=N\c1nc2ccccc2s1)NC(=NC1CCCCC1)NC1CCCCC1 | -36.3% (active)
O=C(Nc1ccc(-n2ccc3c(NC(=O)c4ccccc4)ncnc32)cc1)Nc1ccc(Cl)c(Cl)c1 | 62.1%
COC(=O)N/N=C/c1c[n+]([O-])c2ccccc2[n+]1[O-] | 97.2%
Fc1ccc(NC(=S)c2ccccc2)cc1 | 102%
CCCCCCCCN(CCO)CCCCCCCC | 100%
NC(N)=N/N=C(/c1ccccc1)c1ccc(F)cc1 | -70.6% (active)
C=C(C)C1CCC2(C)OC2C1 (stereo not given) | 95.6%
N#CCCN=Nc1c(O)[nH]c2ccc([N+](=O)[O-])cc12 | 96.6%
COc1ccc(C2N(c3cc(OC)c(OC)c(OC)c3)C(=O)C2(F)F)cc1F (stereo not given) | 0.936% (active)
C=CCn1c(SCC(=O)Nc2ccc(C(=O)/C=C/c3cc(OC)c(OC)c(OC)c3)cc2)nnc1-c1cc(-c2ccc(Cl)cc2)nc2ccccc12 | 98.7%
CCOC(=O)Cn1c(=O)c2c3ccccc3n(C)c2n2nnc(-c3ccccc3)c12 | 68.5%
O=C(CSc1nc2ccccc2c(=O)n1-c1ccccc1)Nc1ccc(C(=O)/C=C/c2ccc(Cl)cc2)cc1 | 99%
COc1ccc2nc(-c3ccc(Cl)cc3)cc(-c3nnc(SC/C(=N/O)c4ccccc4)o3)c2c1 | 82%
CCn1cc(C(=O)NN=C2CCCCCC2)c(=O)c2ccc(C)nc21 | 80.2%
